Data from PubChem BioAssay (EPA / NIEHS).
Results filed as inconclusive are left out. Active and inactive are the calls of the source. How the source made its calls, unless noted: active means hit-call score of the fitted dose curve at least 0.9, where 1 is the maximum; inconclusive means response in the unintended direction; inactive means score below 0.9.

How the values were obtained:
[1] = biological target: human Peroxisome Proliferator-activated Receptor alpha (PPARa), PPARA (gene 5465) (UniProt Q07869); assay: ATG_PPARa_TRANS: Attagene TRANS-FACTORIAL HepG2 Assay for human Peroxisome Proliferator-activated Receptor alpha (PPARa) (AID 2283001);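 on AC50: potency for gain of reporter signal over DMSO so agonist or activator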
Chain of human Peroxisome Proliferator-activated Receptor alpha (PPARa), PPARA (gene 5465) (Q07869 whole entry, looked up, the tested form may be a part): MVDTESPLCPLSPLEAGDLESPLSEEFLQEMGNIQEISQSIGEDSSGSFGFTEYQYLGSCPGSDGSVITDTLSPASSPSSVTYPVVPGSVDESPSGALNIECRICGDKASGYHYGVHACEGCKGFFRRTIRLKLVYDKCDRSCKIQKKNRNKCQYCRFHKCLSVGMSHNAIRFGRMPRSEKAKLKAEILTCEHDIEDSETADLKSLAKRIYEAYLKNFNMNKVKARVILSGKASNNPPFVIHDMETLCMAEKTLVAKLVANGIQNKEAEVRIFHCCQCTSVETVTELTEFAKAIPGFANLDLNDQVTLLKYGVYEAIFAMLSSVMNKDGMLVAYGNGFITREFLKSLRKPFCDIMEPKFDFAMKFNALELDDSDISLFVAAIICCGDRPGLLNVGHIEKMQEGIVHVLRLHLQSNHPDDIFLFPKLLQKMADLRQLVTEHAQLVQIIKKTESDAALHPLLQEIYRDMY
Summary of the method: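 Measures transcriptional activity of an exogenous chimeric PPARa-Gal4 protein in transiently transfected HepG2 cells after 24 h dosing. Reporter mRNA quantified via RT-PCR and capillary electrophoresis; DMSO served as negative control.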

[2] = biological target: human Peroxisome Proliferator-activated Receptor delta (PPARd), PPARD (gene 5467) (UniProt Q03181); assay: ATG_PPARd_TRANS: Attagene TRANS-FACTORIAL HepG2 Assay for human Peroxisome Proliferator-activated Receptor delta (PPARd) (AID 2283002)
Chain of human Peroxisome Proliferator-activated Receptor delta (PPARd), PPARD (gene 5467) (Q03181 whole entry, looked up, the tested form may be a part): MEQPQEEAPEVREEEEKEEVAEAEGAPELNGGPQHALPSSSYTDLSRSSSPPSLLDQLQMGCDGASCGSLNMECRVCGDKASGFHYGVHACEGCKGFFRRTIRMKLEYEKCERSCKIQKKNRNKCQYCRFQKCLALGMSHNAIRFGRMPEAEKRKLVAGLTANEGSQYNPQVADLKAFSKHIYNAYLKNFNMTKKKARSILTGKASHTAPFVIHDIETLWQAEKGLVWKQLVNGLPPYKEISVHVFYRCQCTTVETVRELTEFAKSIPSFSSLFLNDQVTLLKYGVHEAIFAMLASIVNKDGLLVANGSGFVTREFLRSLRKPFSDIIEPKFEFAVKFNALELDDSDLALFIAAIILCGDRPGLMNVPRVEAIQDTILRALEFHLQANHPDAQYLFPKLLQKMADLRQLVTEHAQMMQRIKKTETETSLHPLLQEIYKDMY
Summary of the method: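 HepG2 cells transiently transfected with GAL4-UAS multiplexed reporter units driven by exogenous chimeric NR-GAL4 proteins; 24 h compound exposure. Reporter mRNA measured by RT-PCR, 6-FAM primer extension, HpaI digestion and capillary electrophoresis; gain of signal fitted relative to DMSO.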

[3] = biological target: Peroxisome proliferator-activated receptor gamma (Homo sapiens) (UniProt P37231); assay: ATG_PPARg_TRANS: Attagene TRANS-FACTORIAL HepG2 Assay for human Peroxisome Proliferator-activated Receptor-gamma (PPARg) (AID 2283007)
Chain of Peroxisome proliferator-activated receptor gamma (Homo sapiens) (P37231 whole entry, looked up, the tested form may be a part): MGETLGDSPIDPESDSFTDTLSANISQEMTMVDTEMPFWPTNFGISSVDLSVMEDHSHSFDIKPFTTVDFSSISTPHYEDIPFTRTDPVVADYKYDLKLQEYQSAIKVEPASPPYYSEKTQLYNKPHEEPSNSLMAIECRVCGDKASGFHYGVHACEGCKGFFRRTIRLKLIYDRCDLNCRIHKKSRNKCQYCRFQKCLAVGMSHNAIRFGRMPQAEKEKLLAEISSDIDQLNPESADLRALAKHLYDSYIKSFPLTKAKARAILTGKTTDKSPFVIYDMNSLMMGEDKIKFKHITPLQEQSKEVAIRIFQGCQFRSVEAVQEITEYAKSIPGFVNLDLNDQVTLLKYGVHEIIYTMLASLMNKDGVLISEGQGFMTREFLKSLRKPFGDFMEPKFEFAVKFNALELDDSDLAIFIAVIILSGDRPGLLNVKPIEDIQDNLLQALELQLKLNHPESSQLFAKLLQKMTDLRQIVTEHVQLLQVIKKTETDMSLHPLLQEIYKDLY
Summary of the method: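 HepG2 cells transiently transfected with multiplexed GAL4-UAS reporter units and exogenous chimeric NR-Gal4 proteins; reporter mRNA quantified after 24 h compound exposure by RT-PCR, fluorescent labelling, HpaI digestion and capillary electrophoresis; gain-of-signal fitted versus DMSO baseline.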

[4] = biological target: Nuclear receptor subfamily 1 group I member 2 (Homo sapiens) (UniProt O75469); assay: ATG_PXR_TRANS: Attagene TRANS-FACTORIAL HepG2 Assay for human Pregnane X Receptor (PXR) (AID 2283008)
Chain of Nuclear receptor subfamily 1 group I member 2 (Homo sapiens) (O75469 whole entry, looked up, the tested form may be a part): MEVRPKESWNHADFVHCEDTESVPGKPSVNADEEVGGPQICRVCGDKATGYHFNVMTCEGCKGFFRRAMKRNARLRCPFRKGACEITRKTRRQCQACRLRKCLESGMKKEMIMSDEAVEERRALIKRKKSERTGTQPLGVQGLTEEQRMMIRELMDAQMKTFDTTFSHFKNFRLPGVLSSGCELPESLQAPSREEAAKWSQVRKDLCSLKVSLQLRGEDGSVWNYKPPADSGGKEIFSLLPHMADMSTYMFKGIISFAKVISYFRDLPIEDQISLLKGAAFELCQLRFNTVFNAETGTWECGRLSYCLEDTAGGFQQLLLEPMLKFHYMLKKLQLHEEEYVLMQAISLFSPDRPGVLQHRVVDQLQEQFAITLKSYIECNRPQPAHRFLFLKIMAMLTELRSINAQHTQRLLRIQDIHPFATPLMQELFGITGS
Summary of the method: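 HepG2 cells transiently transfected with multiple reporter units, here a PXR-GAL4 chimera driving a GAL4-UAS reporter; 24 h compound exposure. Reporter mRNA measured by RT-PCR, FAM labelling and capillary electrophoresis; gain of signal fitted against DMSO baseline.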

[5] = biological target: human RAR-related Orphan Receptor beta (RORb), RORB (gene 6096) (UniProt Q92753); assay: ATG_RORb_TRANS: Attagene TRANS-FACTORIAL HepG2 Assay for human RAR-related Orphan Receptor beta (RORb) (AID 2283010)
Chain of human RAR-related Orphan Receptor beta (RORb), RORB (gene 6096) (Q92753 whole entry, looked up, the tested form may be a part): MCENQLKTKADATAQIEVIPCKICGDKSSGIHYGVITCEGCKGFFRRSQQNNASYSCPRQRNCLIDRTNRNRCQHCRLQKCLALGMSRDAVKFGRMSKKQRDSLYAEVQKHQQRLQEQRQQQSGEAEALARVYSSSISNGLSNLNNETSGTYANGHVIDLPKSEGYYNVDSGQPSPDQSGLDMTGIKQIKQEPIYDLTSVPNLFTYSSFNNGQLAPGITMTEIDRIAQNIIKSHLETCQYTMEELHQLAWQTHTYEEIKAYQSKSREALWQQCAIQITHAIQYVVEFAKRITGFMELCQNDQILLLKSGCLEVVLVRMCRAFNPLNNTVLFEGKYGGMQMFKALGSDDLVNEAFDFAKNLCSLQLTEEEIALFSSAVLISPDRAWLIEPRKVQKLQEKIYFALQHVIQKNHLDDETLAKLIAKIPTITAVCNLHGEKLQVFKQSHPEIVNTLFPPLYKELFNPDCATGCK
Summary of the method: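 HepG2 cells were transiently transfected with multiplexed GAL4-UAS reporter units expressing chimeric nuclear receptor–GAL4 proteins, then dosed for 24 h. Reporter mRNA was quantified by RT-PCR with fluorescent labelling and capillary electrophoresis; gain of signal was fitted relative to DMSO.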

[6] = biological target: human RAR-related Orphan Receptor gamma (RORg), RORC (gene 6097) (UniProt P51449); assay: ATG_RORg_TRANS: Attagene TRANS-FACTORIAL HepG2 Assay for human RAR-related Orphan Receptor gamma (RORg) (AID 2283011)
Chain of human RAR-related Orphan Receptor gamma (RORg), RORC (gene 6097) (P51449 whole entry, looked up, the tested form may be a part): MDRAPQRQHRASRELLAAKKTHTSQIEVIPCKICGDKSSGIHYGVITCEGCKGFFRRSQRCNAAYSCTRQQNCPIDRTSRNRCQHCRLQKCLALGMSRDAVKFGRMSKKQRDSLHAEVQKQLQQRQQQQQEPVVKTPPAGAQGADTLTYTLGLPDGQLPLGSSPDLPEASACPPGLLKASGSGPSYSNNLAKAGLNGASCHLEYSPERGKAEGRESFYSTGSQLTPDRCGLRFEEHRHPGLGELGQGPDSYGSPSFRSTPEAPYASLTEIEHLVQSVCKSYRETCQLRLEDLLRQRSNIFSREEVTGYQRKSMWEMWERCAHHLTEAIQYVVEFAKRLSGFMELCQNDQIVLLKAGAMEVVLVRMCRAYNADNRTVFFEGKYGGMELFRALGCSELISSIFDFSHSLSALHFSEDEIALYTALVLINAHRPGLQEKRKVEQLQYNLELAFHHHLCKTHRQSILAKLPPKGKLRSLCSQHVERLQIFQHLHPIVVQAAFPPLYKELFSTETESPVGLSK
Summary of the method: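 Readout: reporter transcript induction (RT-PCR, fluorescent primer extension, capillary electrophoresis) after 24 h compound exposure of transiently transfected HepG2 cells carrying a RORg-Gal4 chimera and GAL4-UAS reporters; DMSO served as baseline, with increasing signal fitted.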

[7] = biological target: Retinoic acid receptor RXR-alpha (Homo sapiens) (UniProt P19793); assay: ATG_RXRa_TRANS: Attagene TRANS-FACTORIAL HepG2 Assay for human Retinoid X Receptor alpha (RXRa) (AID 2283012)
Chain of Retinoic acid receptor RXR-alpha (Homo sapiens) (P19793 whole entry, looked up, the tested form may be a part): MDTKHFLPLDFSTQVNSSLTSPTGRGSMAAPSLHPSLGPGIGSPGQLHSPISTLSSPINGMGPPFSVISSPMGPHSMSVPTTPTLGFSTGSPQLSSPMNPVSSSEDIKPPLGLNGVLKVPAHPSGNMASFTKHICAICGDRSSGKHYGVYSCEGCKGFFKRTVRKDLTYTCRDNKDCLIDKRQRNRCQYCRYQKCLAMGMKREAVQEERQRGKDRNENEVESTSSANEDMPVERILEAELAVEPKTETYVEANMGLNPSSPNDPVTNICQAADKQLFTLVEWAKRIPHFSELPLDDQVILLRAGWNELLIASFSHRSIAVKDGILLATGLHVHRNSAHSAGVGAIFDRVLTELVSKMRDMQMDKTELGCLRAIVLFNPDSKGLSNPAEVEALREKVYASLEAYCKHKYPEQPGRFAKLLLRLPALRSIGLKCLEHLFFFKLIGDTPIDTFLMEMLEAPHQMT
Summary of the method: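 HepG2 cells transiently transfected with multiplexed GAL4-UAS reporter units and chimeric NR-GAL4 fusions, dosed 24 h. Reporter mRNA measured by RT-PCR, FAM labelling, HpaI digestion and capillary electrophoresis; gain-of-signal fitted relative to DMSO baseline.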

[8] = biological target: human Retinoid X Receptor beta (RXRb), RXRB (gene 6257) (UniProt P28702); assay: ATG_RXRb_TRANS: Attagene TRANS-FACTORIAL HepG2 Assay for human Retinoid X Receptor beta (RXRb) (AID 2283013)
Chain of human Retinoid X Receptor beta (RXRb), RXRB (gene 6257) (P28702 whole entry, looked up, the tested form may be a part): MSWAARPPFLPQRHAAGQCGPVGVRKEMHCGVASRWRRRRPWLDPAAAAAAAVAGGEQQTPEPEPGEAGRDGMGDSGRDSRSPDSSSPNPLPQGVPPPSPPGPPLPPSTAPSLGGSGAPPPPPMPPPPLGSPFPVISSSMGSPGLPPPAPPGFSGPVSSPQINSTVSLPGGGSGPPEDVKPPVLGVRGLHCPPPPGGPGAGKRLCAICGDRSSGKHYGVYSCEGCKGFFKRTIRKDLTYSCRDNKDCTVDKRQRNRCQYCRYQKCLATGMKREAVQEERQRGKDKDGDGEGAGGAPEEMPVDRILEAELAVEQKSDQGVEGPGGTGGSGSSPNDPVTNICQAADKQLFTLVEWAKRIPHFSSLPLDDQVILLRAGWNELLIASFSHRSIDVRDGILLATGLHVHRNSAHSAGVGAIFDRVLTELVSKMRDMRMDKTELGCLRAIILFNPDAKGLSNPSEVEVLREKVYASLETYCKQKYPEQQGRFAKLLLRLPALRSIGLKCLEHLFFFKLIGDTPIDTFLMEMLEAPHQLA
Summary of the method: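 HepG2 cells transiently transfected with multiplexed reporter units driven by GAL4-UAS and exogenous chimeric NR-Gal4 proteins; treated 24 h. Reporter mRNA measured by RT-PCR, 6-FAM labelling and capillary electrophoresis; gain-of-signal fitted versus DMSO baseline.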

[9] = biological target: human Thyroid Receptor alpha (THRa1), THRA (gene 7067) (UniProt P10827); assay: ATG_THRa1_TRANS: Attagene TRANS-FACTORIAL HepG2 Assay for human Thyroid Receptor alpha (THRa1) (AID 2283014)
Chain of human Thyroid Receptor alpha (THRa1), THRA (gene 7067) (P10827 whole entry, looked up, the tested form may be a part): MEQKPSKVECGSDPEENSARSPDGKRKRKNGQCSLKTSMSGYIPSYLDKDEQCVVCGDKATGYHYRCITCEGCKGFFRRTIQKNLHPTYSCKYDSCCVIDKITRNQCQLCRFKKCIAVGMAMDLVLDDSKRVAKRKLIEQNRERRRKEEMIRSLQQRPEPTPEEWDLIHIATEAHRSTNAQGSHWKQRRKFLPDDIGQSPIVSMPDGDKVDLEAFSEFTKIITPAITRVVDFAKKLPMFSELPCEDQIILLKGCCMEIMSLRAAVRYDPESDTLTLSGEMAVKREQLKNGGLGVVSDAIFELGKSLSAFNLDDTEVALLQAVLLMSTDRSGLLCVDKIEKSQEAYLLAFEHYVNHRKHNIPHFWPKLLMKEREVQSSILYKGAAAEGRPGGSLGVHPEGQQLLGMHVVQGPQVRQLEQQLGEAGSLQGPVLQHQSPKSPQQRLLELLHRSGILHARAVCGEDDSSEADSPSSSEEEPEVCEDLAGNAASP
Summary of the method: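 HepG2 cells transiently transfected with multiplexed GAL4-UAS reporter units for exogenous chimeric THRa1-Gal4; reporter mRNA measured 24 h after dosing by RT-PCR, 6-FAM labelling, HpaI digestion and capillary electrophoresis. Gain-of-signal fitted versus DMSO baseline.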

[10] = biological target: human Retinoic Acid Receptor beta (RARb), RARB (gene 5915) (UniProt P10826); assay: ATG_RARb_TRANS: Attagene TRANS-FACTORIAL HepG2 Assay for human Retinoic Acid Receptor beta (AID 2283004)
Chain of human Retinoic Acid Receptor beta (RARb), RARB (gene 5915) (P10826 whole entry, looked up, the tested form may be a part): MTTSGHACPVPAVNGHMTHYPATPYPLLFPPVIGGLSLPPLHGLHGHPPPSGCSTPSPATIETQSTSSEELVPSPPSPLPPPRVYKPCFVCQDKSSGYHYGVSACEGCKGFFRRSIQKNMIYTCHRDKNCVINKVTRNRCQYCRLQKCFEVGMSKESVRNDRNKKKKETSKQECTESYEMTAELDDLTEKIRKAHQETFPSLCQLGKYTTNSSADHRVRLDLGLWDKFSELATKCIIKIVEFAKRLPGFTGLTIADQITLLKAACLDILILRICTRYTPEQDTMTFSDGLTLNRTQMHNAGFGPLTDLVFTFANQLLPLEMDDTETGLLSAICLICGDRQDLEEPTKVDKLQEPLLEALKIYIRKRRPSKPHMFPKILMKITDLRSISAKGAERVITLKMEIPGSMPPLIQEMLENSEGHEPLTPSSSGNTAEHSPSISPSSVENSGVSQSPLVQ
Summary of the method: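 HepG2 cells transiently transfected with multiplexed GAL4-UAS reporter units expressing chimeric NR–Gal4 fusions; 24 h compound exposure. Reporter mRNA quantified by RT-PCR, 6-FAM labelling, HpaI digestion and capillary electrophoresis; gain-of-signal fitted against DMSO baseline.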

[11] = biological target: Retinoic acid receptor alpha (Homo sapiens) (UniProt P10276); assay: ATG_RARa_TRANS: Attagene TRANS-FACTORIAL HepG2 Assay for human Retinoic Acid Receptor alpha (RARa) (AID 2283005)
Summary of the method: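 HepG2 transiently transfected with multiplex GAL4-UAS reporter units including a human RARa–GAL4 chimera; 24 h compound exposure. Reporter mRNA quantified by RT-PCR, 6-FAM labeling and capillary electrophoresis; gain of signal versus DMSO.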

[12] = read-out: Intercellular Adhesion Molecule 1 (ICAM1), ICAM1 (gene 3383); assay: BSK_3C_ICAM1: BioMAP Diversity Plus: 3C Assay for Intercellular Adhesion Molecule 1 (ICAM1) Biomarker Activity (AID 2283003; active means hit-call score of the fitted dose curve at least 0.9, where 1 is the maximum; inactive means score below 0.9); conditions: primary human endothelial cells (HUVEC); actives raise or lower the signal
Summary of the method: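 Primary human umbilical vein endothelial cells in the BioMAP 3C system were exposed to chemicals for 24 h, then ICAM-1 was quantified by ELISA. Activity was fitted bidirectionally against the DMSO negative control baseline.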

[13] = BSK_3C_Proliferation: Cell Proliferation Assessment in the BioMAP Diversity Plus: 3C Assay (AID 2283006; active means hit-call score of the fitted dose curve at least 0.9, where 1 is the maximum; inactive means score below 0.9); conditions: primary human endothelial cells (HUVEC)
Summary of the method: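 Human umbilical vein endothelial cells were grown sub-confluent and exposed to chemical for 48 h, then fixed with 10% TCA and stained with 0.1% sulforhodamine B; absorbance at 560 nm gave relative cell number, fitted bidirectionally against DMSO baseline.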

[14] = read-out: E-selectin (Homo sapiens) (UniProt P16581); assay: BSK_3C_Eselectin: BioMAP Diversity Plus: 3C Assay for Eselectin Biomarker Activity (AID 2283015; active means hit-call score of the fitted dose curve at least 0.9, where 1 is the maximum; inactive means score below 0.9;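 further: cell surface E-selectin protein quantified by ELISA 24 h after dosing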); conditions: primary human endothelial cells (HUVEC); actives raise or lower the signal
Summary of the method: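 Primary human umbilical vein endothelial cells (3C system) were dosed with chemical and cell-surface E-selectin measured by ELISA 24 h later. Bidirectional curve fitting used DMSO as negative control and baseline.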

[15] = read-out: Interleukin-1 alpha (IL1a), IL1A (gene 3552); assay: BSK_BE3C_IL1a: BioMAP Diversity Plus: BE3C Assay for Interleukin-1 alpha (IL1a) Biomarker Activity (AID 2283016; active means hit-call score of the fitted dose curve at least 0.9, where 1 is the maximum; inactive means score below 0.9); conditions: primary human bronchial epithelial cells; actives raise or lower the signal
Summary of the method: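 Human primary bronchial epithelial cells (BE3C system) were dosed with compound and IL-1a measured by ELISA 24 h later. Activity was fitted bidirectionally against DMSO baseline; cytotoxicity was tracked in parallel cultures by SRB total-protein staining.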

[16] = read-out: Monocyte Chemoattractant Protein-1 (MCP1), CCL2 (gene 6347); assay: BSK_3C_MCP1: BioMAP Diversity Plus: 3C Assay for Monocyte Chemoattractant Protein-1 (MCP1) Biomarker Activity (AID 2283017; active means hit-call score of the fitted dose curve at least 0.9, where 1 is the maximum; inactive means score below 0.9); conditions: primary human endothelial cells (HUVEC); actives raise or lower the signal
Summary of the method: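 Primary human umbilical vein endothelial cells (3C system) were exposed to test chemical for 24 h, after which MCP-1 was quantified by ELISA. Activity was fitted bidirectionally against DMSO as negative control and baseline.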

[17] = read-out: Monocyte Chemoattractant Protein-1 (MCP1), CCL2 (gene 6347); assay: BSK_4H_MCP1: BioMAP Diversity Plus: 4H Assay for Monocyte Chemoattractant Protein-1 (MCP1) Biomarker Activity (AID 2283018; active means hit-call score of the fitted dose curve at least 0.9, where 1 is the maximum; inactive means score below 0.9); conditions: primary human endothelial cells (HUVEC); actives raise or lower the signal
Summary of the method: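 Human umbilical vein endothelial cells (4H system) dosed with chemical; MCP-1 measured by ELISA 24 h after dosing. Bidirectional curve fitting against DMSO negative control as baseline; parallel SRB total-protein staining tracks overt cytotoxicity.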

[18] = read-out: Human Leukocyte Antigen - DR isotype (HLADR), HLA-DRA (gene 3122); assay: BSK_3C_HLADR: BioMAP Diversity Plus: 3C Assay for Human Leukocyte Antigen - DR isotype (HLADR) Biomarker Activity (AID 2283019; active means hit-call score of the fitted dose curve at least 0.9, where 1 is the maximum; inactive means score below 0.9;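 further: ELISA of cell-surface HLA-DR on HUVEC 24 h after dosing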); conditions: primary human endothelial cells (HUVEC); actives raise or lower the signal
Summary of the method: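 Primary human umbilical vein endothelial cells (3C system) were dosed with compound and cell-surface HLA-DR was quantified by ELISA at 24 h. Activity was fitted bidirectionally against DMSO as negative control and baseline.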

[19] = read-out: Interleukin-8 (IL8), CXCL8 (gene 3576); assay: BSK_3C_IL8: BioMAP Diversity Plus: 3C Assay for Interleukin-8 (IL8) Biomarker Activity (AID 2283020; active means hit-call score of the fitted dose curve at least 0.9, where 1 is the maximum; inactive means score below 0.9); conditions: primary human endothelial cells (HUVEC); actives raise or lower the signal
Summary of the method: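 Primary human umbilical vein endothelial cells (3C system) were exposed to test chemical for 24 h, then IL-8 was quantified by ELISA. Responses were fitted bidirectionally against DMSO vehicle as baseline.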

[20] = read-out: Monokine induced gamma interferon (MIG), CXCL9 (gene 4283); assay: BSK_3C_MIG: BioMAP Diversity Plus: 3C Assay for Monokine induced gamma interferon (MIG) Biomarker Activity (AID 2283021; active means hit-call score of the fitted dose curve at least 0.9, where 1 is the maximum; inactive means score below 0.9); conditions: primary human endothelial cells (HUVEC); actives raise or lower the signal
Summary of the method: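 Primary human umbilical vein endothelial cells in the 3C system were exposed to chemical for 24 h, after which MIG was quantified by ELISA. Activity was fitted bidirectionally against DMSO as negative control and baseline.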

COc1cc(C)cc(O)c1
outcome [1]: inactive
outcome [2]: inactive
outcome [3]: inactive
outcome [4]: inactive
outcome [5]: inactive
outcome [6]: inactive
outcome [7]: inactive
outcome [8]: inactive
outcome [9]: inactive

CCCCCC(CO)CCC (stereo not drawn)
outcome [1]: inactive
outcome [2]: inactive
outcome [10]: inactive
outcome [11]: inactive
outcome [3]: inactive
outcome [4]: inactive
outcome [5]: inactive
outcome [6]: inactive
outcome [8]: inactive
outcome [9]: inactive

Cc1ccc2n[nH]nc2c1
outcome [1]: inactive
outcome [2]: inactive
outcome [12]: inactive
outcome [13]: inactive
outcome [3]: inactive
outcome [4]: inactive
outcome [6]: inactive
outcome [8]: inactive
outcome [9]: inactive
outcome [14]: inactive
outcome [15]: inactive
outcome [16]: inactive
outcome [17]: inactive
outcome [18]: inactive
outcome [19]: inactive
outcome [20]: inactive

Cc1cccc(Nc2ccccc2C(=O)O)c1C
AC50 [1]: 14.5 µM (active)
AC50 [2]: 77.8 µM (active)
AC50 [3]: 12.6 µM (active)
outcome [4]: inactive
outcome [7]: inactive
outcome [8]: inactive
outcome [9]: inactive

CCCC/C=C\CCCCCCCCCC=O
outcome [1]: inactive
outcome [2]: inactive
outcome [3]: inactive
outcome [4]: inactive
AC50 [8]: 6.07 µM (active)

NC(=O)Nc1ccc(Cl)cc1
outcome [1]: inactive
outcome [2]: inactive
outcome [3]: inactive
outcome [4]: inactive
outcome [5]: inactive
outcome [9]: inactive
